PubChem BioAssay AID485317 (Broad Institute, 2010)
The campaign covered roughly 290,000 compounds. About 11,000 (3.8%) were called active.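 How the source made its calls: active means mean replicate inhibition above about 79%, with every replicate also reaching it (limit read from the data); inconclusive means only one of the two criteria met; inactive means mean below limit and not every replicate reaching it.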 The entries come from a sample that favours actives as a whole.

Target: FAD-linked sulfhydryl oxidase ALR (Homo sapiens) (UniProt P55789)
Sequence (P55789 whole entry, looked up): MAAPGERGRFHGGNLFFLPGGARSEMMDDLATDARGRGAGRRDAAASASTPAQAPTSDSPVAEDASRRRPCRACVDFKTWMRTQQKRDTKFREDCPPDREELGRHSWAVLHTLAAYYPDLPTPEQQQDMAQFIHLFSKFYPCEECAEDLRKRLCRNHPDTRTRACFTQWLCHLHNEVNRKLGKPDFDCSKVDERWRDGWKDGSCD
Assay: inhibitors of human ALR sulfhydryl oxidase, primary screen, biochemical, H2O2 detection, HRP-luminol luminescence, single point (AID 485317)
Settings: purified ALR, DTT oxidation, hits give high values, concentration not given here

inhibition, inactive:
CCC(C)N(C(=O)CSc1nnnn1-c1ccccc1OC)C1CCS(=O)(=O)C1 (stereo not given) 1.16%
CCCCn1c(N)c(N(CCC(C)C)C(=O)CC2OC(=O)c3ccccc32)c(=O)[nH]c1=O (stereo not given) -12.6%
CCn1nc(C(=O)Nc2ccc(N3CCOCC3)cc2)c2ccccc2c1=O -11.2%
COc1cccc(NC(=O)C(=O)c2cn(CC(=O)N3CCOCC3)c3ccccc23)c1 4.42%
COc1ccc(/C=N/NC(=O)c2ccc(Cl)cc2)cc1COC(C)=O 5.91%
CCOC(=O)c1ccc(-n2c(CCC(=O)O)ccc2-c2ccccc2)cc1 6.43%
CC(=O)Nc1ccc(NC(=O)C(C)OC(=O)C2CC(=O)N(CCc3ccccc3)C2)cc1 (stereo not given) -1.82%
COc1ccc(S(=O)(=O)NC(C)C(=O)Nc2cccc([N+](=O)[O-])c2)cc1 (stereo not given) 3.92%
Cc1cc(N2CCCC2)ccc1NC(=O)COc1ccc(Cl)cc1 -0.012%
COc1ccc(/C=N/Nc2nc3ccccc3o2)cc1OC -12.6%
Cc1nnc(NC(=O)CSc2nc(C3CCCCC3)nc3ccccc23)s1 -39.6%
Cc1ccc(Nc2ncnc3c2cnn3C)c(C)c1 -4.69%
Cc1csc(NC(=O)CSc2ccc(-c3ccc(F)cc3)nn2)n1 -12.2%
O=C(COC(=O)c1cc(S(=O)(=O)N2CCOCC2)ccc1F)NC1CC1 -8.45%
COc1ccc(CNc2nc(NCc3ccc(OC)cc3)c3ncn(C4CCCC4)c3n2)cc1 2.44%
CCOc1ccc(NC(=O)CN(C)C(=O)Cn2c(=O)cnc3ccccc32)cc1OCC -5.33%
CCOC(=O)C1CCCN(C(=O)CSc2nnc3nc(C)cc(C)n23)C1 (stereo not given) -0.482%
CCOc1ncccc1C(=O)OCC(=O)Nc1cccc(S(=O)(=O)N2CCCCCC2)c1 0.144%
Cc1ccc(-c2cc(C(=O)N/N=C/C=C/c3ccco3)c3ccccc3n2)cc1C -5.26%
Cc1cc(N/N=C\c2ccc(Br)cc2)nc(-n2nc(C)cc2C)n1 -2.32%
CCN(C(=O)COC(=O)C1CCN(S(=O)(=O)c2ccc(C)c(C)c2)CC1)C1CCS(=O)(=O)C1 (stereo not given) -10.6%
O=C(COc1ccccc1)N1CCN=C1SCc1cccc(F)c1 15.7%
CCC(CO)Oc1cc(NC(=O)c2cccc(F)c2)c2ncn(C(C)C)c2c1 (stereo not given) -32.8%
Cn1c(Cc2cccc3ccccc23)nnc1SCC(=O)N1CCN(c2cccc(Cl)c2)CC1 -3.36%
CCOC(=O)c1ccc(NC2Nc3cc(C)nn3S2)cc1 (stereo not given) -10.5%
CN1CCC(N(C)S(=O)(=O)c2ccc(NC(=O)c3cccc(C#N)c3)cc2)CC1 -3.41%
CCCCn1c(-c2cccc(C)c2)nc2cc3[nH]c(=O)c(C(C)C)nc3cc21 -32.5%
Cc1ccc(OCc2n[nH]c(=S)n2-c2ccc(C)cc2)cc1 47.3%
CCc1ccc(NC(=O)Cn2ncn3c(cc4ccccc43)c2=O)cc1 3.26%
CCOC(=O)C1CCN(CC(=O)Nc2ccc(OC)c(S(=O)(=O)N3CCCCC3)c2)CC1 -8.75%
O=C(CCl)NNc1nc(-c2ccccc2)c2cc(Cl)ccc2n1 58.6%
COc1ccc(CCNC(=O)CS(=O)(=O)Cc2nc(-c3ccc(C)cc3)oc2C)cc1OC 21.5%
CSc1ccccc1NC(=O)C(C)N1C(=O)c2ccccc2S1(=O)=O (stereo not given) -4.05%
COc1ccc(N2CCN(Cc3nnc(-c4ccccc4)o3)CC2)cc1 35.1%
COc1ccc(NS(=O)(=O)c2cc(NC(=O)c3ccc(S(=O)(=O)N(C)C)cc3)ccc2N2CCOCC2)cc1 0.706%
COc1ccc(C(=O)Nc2cc(S(=O)(=O)N3CCCC3)ccc2Cl)cc1 0.959%
Cc1cccc(NC(=O)CN2C(=O)c3ccccc3C2=O)c1C 2.16%
CC(C)/C=N/NC(=O)c1cc(Br)ccc1O 44.3%
COc1ccccc1-c1sc2ccccc2c1C#CC1(O)CCCCC1 -3.52%
CN(CC(=O)NCCc1ccc(S(N)(=O)=O)cc1)CC(=O)Nc1ccc(F)c(F)c1F -4.6%
Cc1ccc(S(=O)(=O)N2CCCCC2)cc1C(=O)N(C)CC(=O)Nc1cccc(F)c1 -10.8%
Cc1ccc(-c2cc(C(=O)N3CCc4ccccc4C3)no2)cc1 -5.44%
Cc1ccc(NNC(=O)c2cccs2)cc1Cl 2.62%
Cc1cc(C(=O)NNC(=O)c2ccccc2O)c(C)o1 1.52%
COc1ccccc1N1CCN(C(=O)C2Cc3ccccc3CN2C(=O)c2ccco2)CC1 (stereo not given) 19.8%
CCN(CC)S(=O)(=O)c1ccc2[nH]c(=O)cc(C(=O)N(C)C3CCS(=O)(=O)C3)c2c1 (stereo not given) -1.56%
O=C(O)Cc1ccc(NC(=O)Nc2cccc3ccccc23)cc1 -53.7%
CCN(/N=C/c1ccccc1)c1cc(=O)n(C)c(=O)[nH]1 -9.29%
O=C(COC(=O)c1ccccn1)NNC(=O)c1ccc(Br)cc1 -1.13%
CCOc1ccc(C(C)=O)cc1COC(=O)CN1C(=O)NC2(CCCC2)C1=O -0.483%
CC(C)c1ccc(NC(=O)C2CCCN(S(=O)(=O)c3cccnc3)C2)cc1 (stereo not given) 1.01%
O=C(NCc1ccc2c(c1)OCO2)c1c(-c2ccsc2)sc2ccccc12 3.11%
O=c1c2ccccc2ncn1/N=C/c1ccccc1 -10.9%
Cc1cccc(C)c1-n1c(C)cc(/C=C2\C(=O)NN(c3ccccc3)C2=O)c1C 21.8%
COC(=O)c1c(NC(=O)c2ccccc2F)sc2c1C(C(=O)OC)CC2 (stereo not given) 1.9%
COCC(=O)Nc1c(I)c(C(=O)NCC(O)CO)c(I)c(C(=O)N(C)CC(O)CO)c1I (stereo not given) -12.2%
O=C1C=C(c2cccc(Br)c2)C[C@@H](c2ccc(F)cc2)C1 -0.0525%
Cc1nn(CC(=O)NCC2CCCO2)c(=O)c2cc3ccccc3n12 (stereo not given) -2.19%
Cc1cc(-c2n[nH]c(=S)n2/N=C/c2ccco2)n[nH]1 -0.903%
C=CCSc1nc2c(c(=O)[nH]c(=O)n2C)n1Cc1ccccc1 -5.44%
O=C(NCCCN1CCCC1=O)c1cccc(S(=O)(=O)NCc2ccccc2)c1 0.0635%
O=C(NN=Cc1ccc(N2CCOCC2)cc1)c1cc2ccccc2cc1O 11.6%
CCOc1ncccc1C(=O)OCc1cn2cc(Cl)ccc2n1 -2.41%
COc1cc(/C=C/C(=O)OCC(=O)NC2CC2)cc(OC)c1OC -0.461%
CN(CC(=O)Nc1ccc(OC(F)F)cc1)S(=O)(=O)/C=C/c1ccccc1 0.776%
CCc1ccc(-c2cc(C(=O)NCc3ccco3)c3ccccc3n2)s1 52.8%
COCCNC(=S)N(Cc1cccnc1)Cc1ccc(OC)c(OC)c1 -1.92%
CC(=O)C1=C(O)C(=O)N(c2ccc(S(N)(=O)=O)cc2)C1c1ccccc1F (stereo not given) -0.498%
COc1ccccc1C(CNC(=O)c1ccc(C)c(S(=O)(=O)N2CCCCC2)c1)N(C)C (stereo not given) -5.4%
Nc1nonc1-n1nnc(C(=O)N/N=C/c2ccccc2O)c1CN1CCCC1 -0.481%
COc1cc(/C=N/NC(=O)Cc2ccccc2)cc(OC)c1OC -4.39%
CC(=O)CCC(=O)c1ccc2ccccc2c1 -2.18%
Cc1ccccc1OCC(=O)NNC(=O)c1ccc(-n2cncn2)c([N+](=O)[O-])c1 -24.1%
Cc1ccn2c(=O)nc(SCC(=O)NCc3ccc4c(c3)OCO4)nc2c1 -1.9%

inhibition, active:
CN1CCN(c2nc(Nc3ccc(O)cc3)nc3ccccc23)CC1 98.9%
CC(=O)Nc1ccc(Nc2c3ccccc3nc3ccccc23)cc1 89.9%
CC(C)n1c(NCc2c[nH]c3ccccc23)nc2ccccc21 97.9%
CCc1c(O)nc(SCC(=O)Nc2ccccc2)n(C(C)CC)c1=O (stereo not given) 98.8%
COc1ccc(Nc2cc(Cl)ccc2C(=O)O)cn1 98.7%
CCN(CC)c1ccc(/C=N/Nc2nc(C)cc(=O)[nH]2)cc1 99.1%
Cc1ccc(-c2c3c(=O)n(C)c(=O)n(C)c3cn2-n2cnnc2)cc1 97.2%
Cn1c(=O)[nH]c(=O)c2c1[nH]c(=S)n2Cc1ccccc1 86.9%
COc1ccc(-c2nc(CS(=O)CC(=O)N3CCc4ccccc4C3)c(C)o2)cc1 (stereo not given) 99%
CC(CC(=O)N1CCN(c2ccccc2)CC1)c1ccccc1 (stereo not given) 98.4%
S=c1[nH]nc2c3c4c(sc3ncn12)CCCC4 97.9%
CCOc1ccc(Br)cc1CSC(=N)N 98.3%
COc1cccc2sc(NNC(=O)c3nc4ccccc4s3)nc12 93.7%
CCOc1ccc(/C=N/NC(=O)CSc2ccccn2)cc1O 98.9%
CCOC(=O)CSC1=N/C(=C/c2ccc(-n3cncn3)cc2)C(=O)N1C(C)=O 97.6%
C=CCNC(=S)N1CCc2[nH]c3ccccc3c2C1 98.3%
O=C(NN=C1CCC(=NNC(=O)c2cccnc2)CC1)c1cccnc1 99.1%
COC(=O)c1ccccc1NC(=S)NC(=O)c1ccccc1F 97.1%
COC1=C/C(=C/c2c(N)n3nc(CC(=O)N4CCOCC4)sc3nc2=O)C=CC1=O 99.1%
COc1ccc(N/N=C2/CCCCC2=O)cc1 99.4%
O=C(O)c1cccc(S(=O)(=O)Nc2ccc(O)cc2Sc2nc3ccccc3s2)c1 98.9%
